Reference: paper PMC7826789 (International Journal of Molecular Sciences, 2021)

Tests used:
Details in all cases: Compound Concentration (nM):1000
BRSK2 = test system: BRSK2
BTK = test system: BTK
BUB1 = test system: BUB1
CAMK1B = test system: T1, CAMK1B
T1 construct: gene PNCK

CAMK1D = test system: CAMK1D
CAMK1G = test system: CAMK1G
CAMK1 = test system: CAMK1
CAMK2A = test system: CAMK2A
CAMK2B = test system: CAMK2B
CAMK2D = test system: CAMK2D
CAMK2G = test system: CAMK2G
CAMK4 = test system: CAMK4
CAMKK1 = test system: CAMKK1
CAMKK2 = test system: CAMKK2
CASK = test system: CASK
CDC2L1 = test system: T2, CDC2L1
T2 construct: gene CDK11B

CDC2L2 = test system: CDC2L2
CDC2L5 = test system: T3, CDC2L5
T3 construct: gene CDK13

CDK11 = test system: T4, CDK11
T4 construct: gene CDK19

CDK2 = test system: CDK2
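Further: KINOMEscan scanMAX binding as percent activity remaining versus control; lower means stronger binding.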

| SMILES | Percent Control (BRSK2) | Percent Control (BTK) | Percent Control (BUB1) | Percent Control (CAMK1B) | Percent Control (CAMK1D) | Percent Control (CAMK1G) | Percent Control (CAMK1) | Percent Control (CAMK2A) | Percent Control (CAMK2B) | Percent Control (CAMK2D) | Percent Control (CAMK2G) | Percent Control (CAMK4) | Percent Control (CAMKK1) | Percent Control (CAMKK2) | Percent Control (CASK) | Percent Control (CDC2L1) | Percent Control (CDC2L2) | Percent Control (CDC2L5) | Percent Control (CDK11) | Percent Control (CDK2) |
| --- | --- | --- | --- | --- | --- | --- | --- | --- | --- | --- | --- | --- | --- | --- | --- | --- | --- | --- | --- | --- |
| COc1cc2ncn(-c3cc(O[C@H](C)c4ccccc4Cl)c(C(N)=O)s3)c2cc1OC [GSK237701A] | 47% | 53% | 56% | 87% | 91% | 93% | 86% | 89% | 100% | 82% | 88% | 100% | 92% | 43% | 88% | 100% | 97% | 75% | 84% | – |
| NS(=O)(=O)c1ccc(N/N=C2\C(=O)Nc3ccc(-c4cnco4)cc32)cc1 [GW276655] | 66% | 50% | 74% | 76% | 71% | 85% | 74% | 56% | 78% | 72% | 91% | 100% | 63% | 83% | 84% | 100% | 100% | 56% | 100% | 32% |
| CN1CCN(C(=O)c2ccc(NC(=O)Nc3ccc(N(C)c4ccnc(Nc5ccc(CS(C)(=O)=O)cc5)n4)cc3)cc2)CC1.Cl [GW830263A] | 100% | 50% | 46% | 85% | 98% | 88% | 100% | 86% | 86% | 69% | 100% | 100% | 28% | 100% | 85% | 67% | 51% | 13% | 100% | 87% |
| COc1ccc2[nH]c3c4[nH]c5ccc(OC)cc5c4c4c(c3c2c1)C(=O)NC4=O [GW296115X] | 6.2% | 74% | 29% | 78% | 64% | 76% | 80% | 70% | 100% | 64% | 80% | 98% | 78% | 74% | 100% | 90% | 91% | 100% | 100% | 93% |
| COc1cccc(-n2ncc3c(N/N=C/c4ccncc4)ncnc32)c1 [GW784752X] | 61% | 100% | 77% | 99% | 100% | 100% | 99% | 89% | 82% | 100% | 100% | 100% | 100% | 100% | 68% | 100% | 97% | 83% | 100% | 72% |
| CCS(=O)(=O)c1ccc(OC)c(Nc2ncc(-c3cccc(F)c3)o2)c1 [GW621970X] | 89% | 71% | 100% | 100% | 100% | 100% | 100% | 85% | 100% | 100% | 100% | 100% | 100% | 100% | 90% | 100% | 99% | 100% | 100% | 100% |
| C[C@@H](Oc1cc(-n2cnc3ccc(OC4CCN(C)CC4)cc32)sc1C(N)=O)c1ccccc1Cl [GSK579289A] | 56% | 92% | 88% | 100% | 61% | 81% | 55% | 74% | 80% | 52% | 69% | 100% | 85% | 67% | 11% | 97% | 94% | 79% | 100% | 74% |
| CN(C)c1cc2c(Nc3ccc4c(cnn4Cc4ccccc4)c3)ncnc2cn1 [GW282974X] | 88% | 64% | 63% | 98% | 96% | 91% | 95% | 74% | 62% | 72% | 82% | 100% | 77% | 73% | 100% | 100% | 100% | 67% | 99% | 79% |
| Cl.O=C(O[C@H]1CN[C@H](C#Cc2cc3ncnc(Nc4ccc5c(cnn5Cc5ccccc5)c4)c3s2)C1)N1CCOCC1 [GSK200398A] | 100% | 77% | 45% | 69% | 100% | 100% | 100% | 94% | 84% | 95% | 96% | 100% | 87% | 86% | 100% | 87% | 100% | 97% | 92% | 97% |
| COc1cc(/C=N/Nc2ncnc3[nH]ncc23)ccc1O [GW578748X] | 61% | 44% | 23% | 83% | 85% | 100% | 100% | 80% | 100% | 96% | 100% | 100% | 96% | 88% | 63% | 100% | 100% | 100% | 100% | 100% |
| CCS(=O)(=O)c1ccc(OC)c(Nc2ncc(-c3cccc(OC)c3)o2)c1 [GW580509X] | 96% | 99% | 95% | 100% | 99% | 100% | 87% | 71% | 80% | 97% | 93% | 100% | 97% | 79% | 95% | 100% | 100% | 100% | 100% | 100% |
